This is an account of results in PubChem BioAssay (NCATS).

Where “and” joins values, the source holds several entries; their conditions need not be identical. Identical values can stand only once. Unmarked numbers belong to inactive results. Inconclusive results are not listed. Calls of active or inactive are those of the source. Unless noted, calls follow the shape of the dose curve; as a rule, active = well fitted curve in the direction sought with a large enough effect; inconclusive = small, poorly fitted or top-dose-only effect, or another doubt; inactive = no such curve, though single readings can be large; an effect the other way counts as inactive or inconclusive.

A short description of assay [1]: Cell Viability - HepG2 (AID 433; calls by dose curve;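 also: potency is read from the fitted curve at half-maximal effect; cells exposed to compound for 40 hours; potency for ATP loss meaning cytotoxicity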). Conditions: qHTS. The essentials: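 ATP luminescence (CellTiter-Glo) after 40 h compound exposure, 37 °C, HepG2, 1500 cells/well, complete medium. Normalized: DMSO = basal, 100 uM tamoxifen = 100% inhibition. AC50 via standard Hill equation.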
A general note: Quantitative high-throughput screening tests each substance at several concentrations.

Assay [2] can be described thus: Cell Viability - NIH 3T3 (AID 541).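 Also: cells exposed to compound for 40 hours; plate controls were DMSO alone for no effect and tamoxifen positive control for full effect; nearly all actives have a fitted effect of over 25% in size.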 Conditions: NIH 3T3 cell viability, qHTS; activity change, negative = cytotoxicity: at 92.2 µM (top of the series). The essentials: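 AC50 values reflect concentration-dependent loss of intracellular ATP in NIH 3T3 cells after 40 hr treatment in complete culture medium, quantified by luciferase-based luminescence.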
The nature of assay [3]: Cell Viability - HUV-EC-C (AID 542).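 Also: cells exposed to compound for 40 hours; % is scaled to controls: 0 for no effect and ±100 for the full control effect; nearly all actives have a fitted effect of over 35% in size.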 Conditions: HUV-EC-C endothelial cell viability, qHTS; series mostly up to 92.2 µM. The essentials:
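Decrease in cellular ATP, quantified by luciferase luminescence, reflects toxicity in normal human vascular endothelial HUV-EC-C cells given compound for 40 hr in complete culture medium. Values are AC50s from concentration-response curves.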

A short description of assay [4]: Cell Viability - Renal Proximal Tubule (AID 545).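 Also: cells exposed to compound for 40 hours; nearly all actives have a fitted effect of over 40% in size.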 Conditions: renal proximal tubule cells viability; series mostly up to 91.7 µM. The procedure, abridged:
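Rat kidney proximal tubule cells, freshly isolated; 1000 cells/well, 5 hr settle, compound 40 hr 37 °C. CellTiter-Glo 20 min RT, luminescence read. AC50 by standard Hill fit.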

Assay [5] in a line: Cell Viability - Mesenchymal (AID 546).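 Also: cells exposed to compound for 40 hours before reading.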 Conditions: mesenchymal cells viability, qHTS; series mostly up to 91.7 µM. The procedure, abridged:
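Human kidney mesenchymal cells from normal renal glomeruli, 1000 cells/well, rested 5 hr at 37 °C, then treated 40 hr at 37 °C in complete medium. Cellular ATP read by CellTiter-Glo luminescence; AC50 from Hill-equation fits.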

Assay [6] can be described thus: Cellular Toxicity (caspase-3) HUV-EC-C (AID 656). Conditions: HUV-EC-C cells, caspase-3 activation (apoptosis), vehicle = 0, 100 µM tamoxifen = 100%; series mostly up to 92.2 µM. The essentials: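 Luminescent caspase-3/7 activation (aminoluciferin substrate cleavage) in HUV-EC-C cells after 16 hr compound exposure, 37°C. Signal normalized to DMSO basal and 100 uM tamoxifen as 100%; AC50 from concentration-response fitted with the Hill equation.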

A short description of assay [7]: Cellular Toxicity (caspase-3) SHSY5Y (AID 657).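 Also: cells exposed to compound for 16 hours at 37 °C.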 To be noted: SH-SY5Y caspase-3 activation, DMSO zero, 10 µM staurosporine = 100%; series mostly up to 91.7 µM. The procedure, abridged: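 Luminescent caspase-3/7 readout (aminoluciferin release) in SH-SY5Y cells after 16 h compound exposure in complete medium. Activity scaled between DMSO basal and 10 uM staurosporine as 100%; concentration-response fitted to Hill equation for AC50.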

Assay [8] is described as follows: Cellular Toxicity (caspase-3) Mesangial (AID 660).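 Also: combined caspase 3 and 7 activity read by Caspase-Glo luminescence; cells exposed to compound for 16 h before the caspase read.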 Conditions: mesangial cells, normalized: DMSO 0%, 100 µM tamoxifen 100%; series mostly up to 91.7 µM. The procedure, abridged: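 Concentration-response qHTS: compound-induced rise in caspase 3/7 luminescence in human mesangial cells after 16 h, normalized to DMSO and 100 uM tamoxifen controls.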
A short description of assay [9]: Cellular Toxicity (caspase-3) Renal Proximal Tubule (AID 667).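 Also: cells exposed to compound for 16 hours at 37 °C before detection; 0% = DMSO basal and 100% = 10 µM staurosporine.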 To be noted: renal proximal tubule cells; series mostly up to 91.7 µM. The procedure, abridged:
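Luminescent caspase 3/7 signal from peptide-aminoluciferin cleavage measures apoptosis in freshly isolated rat kidney proximal tubule cells after 16 h compound exposure. Concentration-response data are normalized to DMSO and 10 uM staurosporine, and AC50 values come from Hill equation fits.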

Assay [10] is described as follows: Cell Viability - LYMP2-003 (AID 965).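 Also: cells exposed to compounds for 24 h before reading; 0% = DMSO only and full effect = 92 µM tetraoctylammonium bromide; nearly all actives have a fitted effect of over 50% in size.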 Conditions: LYMP2-003 lymphoblastoid cell viability; series mostly up to 92.2 µM. The essentials:
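CellTiter-Glo luminescence (cellular ATP) after 24 h compound exposure at 37 C in complete medium; 2500 cells/well, 5 h settling beforehand. Concentration-response fitted to standard Hill equation for AC50. Tetraoctylammonium bromide served as positive control.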

Assay [11] can be described thus: Cell Viability - LYMP2-011 (AID 969).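 Also: 0% = DMSO only and full inhibition = 92 µM tetraoctylammonium bromide; nearly all actives have a fitted effect of over 60% in size.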 To be noted: LYMP2-011 lymphoblastoid cells viability; series mostly up to 92.2 µM. The essentials:
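Acute toxicity is scored as a concentration-dependent drop in intracellular ATP of a human lymphoblastoid line after 24 hr treatment. Values are AC50s modeled with the Hill equation.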

A short description of assay [12]: Cell Viability - LYMP2-010 (AID 981).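 Also: cells exposed to compound for 24 hours at 37 °C; % is scaled to controls: 0 for no effect and ±100 for the full control effect; nearly all actives have a fitted effect of over 55% in size.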 Conditions: LYMP2-010 lymphoblastoid cell viability, qHTS; series mostly up to 92.2 µM. The procedure, abridged: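 Acute toxicity is scored as a concentration-dependent loss of cellular ATP in human lymphoblastoid cells after 24 hr compound exposure in complete medium. Tetraoctylammonium bromide is the positive control.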
Assay [13] in a line: Cell Viability - LYMP2-024 (AID 988).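 Also: cells exposed to compound for 24 hr at 37 °C; plate controls were DMSO only for no effect and 92 µM tetraoctylammonium bromide for full effect; nearly all actives have a fitted effect of over 60% in size.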 To be noted: LYMP2-024 lymphoblastoid cell viability; series mostly up to 92.2 µM. The essentials:
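Acute toxicity is measured as concentration-dependent loss of intracellular ATP in a human lymphoblastoid line treated 24 hours at 37 C. Luciferase luminescence quantifies ATP; AC50 values come from standard Hill-equation modelling.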

In assay [14] the target is Peroxisome proliferator-activated receptor delta (Homo sapiens) (UniProt Q03181). Kind of assay: qHTS assay for small molecule agonists of peroxisome proliferator-activated receptor delta signaling (AID 588534; calls by dose curve;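 also: 0% = DMSO basal wells and 100% = positive control agonist at 10 µM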). Conditions: HEK293T PPARdelta-UAS-bla, beta-lactamase ratio, 18 h; series mostly up to 76.7 µM. The procedure, abridged: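 Reporter cells were plated and held 5 hrs at 37 C before compounds were added. After 18 hrs at 37 C, CCF4 dye was loaded for 2 hrs at RT and fluorescence measured.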

Assay [15] deals with Vitamin D3 receptor (Homo sapiens) (UniProt P11473). Kind of assay: qHTS assay for small molecule antagonists of vitamin D receptor signaling (AID 588541; calls by dose curve;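 also: receptor activated by calcitriol during compound treatment; % is scaled to controls: 0 for no effect and ±100 for the full control effect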). Conditions: HEK293T VDR-UAS-bla, beta-lactamase ratio, antagonist mode; series mostly up to 76.7 µM. The essentials:
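VDR-UAS-bla HEK293T cells in 2% charcoal-stripped FBS were stimulated with 1-alpha,25-dihydroxyvitamin D3 (3 nM final) plus compound for 16 h at 37 C. The beta-lactamase CCF4 readout was normalized to 50 nM agonist and DMSO, and Hill fits gave IC50.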

Assay [16] is described as follows: qHTS assay for small molecule activators of the p53 signaling pathway (AID 651743; active = well fitted activation curve with a large enough effect in the signal ratio, not every such curve was filed as active; the % refers to the signal ratio; also: % of control where 0% means no effect). Conditions: HCT-116 p53RE-bla, beta-lactamase FRET ratio, 16 h; activation: stronger effect = higher value. The procedure, abridged: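 HCT-116 p53RE-bla, 4,000 cells/well; 5 h settle; cpd/DMSO 16 h, 37 C; LiveBLAzer B/G 2 h RT; fluorescence intensity.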
Assay [17] addresses Tumor necrosis factor (Homo sapiens) (UniProt P01375). Kind of assay: qHTS assay to identify small molecules that stimulate Tumor Necrosis Factor-alpha (TNF-alpha) secretion (AID 651757; active = well fitted curve in the direction sought with a large enough effect in the signal ratio; the % refers to the signal ratio; also: 0% is about no effect). To be noted: Human cells, HTRF 665/615 ratio; series mostly up to 92.2 µM. The procedure, abridged: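 Secreted TNF-alpha from compound-treated THP-1 cells (17 hrs, 37 C) was quantified with a homogeneous time-resolved fluorescence antibody assay.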

Assay [18] in a line: qHTS assay for small molecule activators of the human pregnane X receptor (PXR) signaling pathway (AID 720659; call rule not given here; also: 0% is about no effect). Conditions: DPX-2 HepG2 CYP3A4-luciferase, 24 h; series mostly up to 92.3 µM.
A short description of assay [19]: Cell Viability - LYMP2-013 (AID 970).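 Also: 0% = DMSO only and full inhibition = tetraoctylammonium bromide control; nearly all actives have a fitted effect of over 55% in size.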 Conditions: LYMP2-013 lymphoblastoid cells viability; series mostly up to 92.2 µM. The essentials: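 Acute toxicity was measured in human lymphoblastoid cells (2500/well) exposed to compound titrations for 24 hr, with ATP luminescence (CellTiter-Glo) as read-out and AC50 fitted by Hill equation.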
Assay [20] in a line: Cell Viability - LYMP2-023 (AID 975).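 Also: cellular ATP measured by luciferase luminescence as viability proxy; cells exposed to compound for 24 hours at 37 °C; plate controls were DMSO only for no effect and 92 µM tetraoctylammonium bromide control for full effect; nearly all actives have a fitted effect of over 55% in size.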 To be noted: LYMP2-023 lymphoblastoid cell viability; series mostly up to 92.2 µM. The essentials: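 Concentration-dependent drop in intracellular ATP measures acute cytotoxicity in a human lymphoblastoid line treated for 24 hours in complete culture medium. AC50 values are taken from Hill-equation fits of qHTS data.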

Vitamin D3 receptor (Homo sapiens), sequence (P11473 whole entry, looked up): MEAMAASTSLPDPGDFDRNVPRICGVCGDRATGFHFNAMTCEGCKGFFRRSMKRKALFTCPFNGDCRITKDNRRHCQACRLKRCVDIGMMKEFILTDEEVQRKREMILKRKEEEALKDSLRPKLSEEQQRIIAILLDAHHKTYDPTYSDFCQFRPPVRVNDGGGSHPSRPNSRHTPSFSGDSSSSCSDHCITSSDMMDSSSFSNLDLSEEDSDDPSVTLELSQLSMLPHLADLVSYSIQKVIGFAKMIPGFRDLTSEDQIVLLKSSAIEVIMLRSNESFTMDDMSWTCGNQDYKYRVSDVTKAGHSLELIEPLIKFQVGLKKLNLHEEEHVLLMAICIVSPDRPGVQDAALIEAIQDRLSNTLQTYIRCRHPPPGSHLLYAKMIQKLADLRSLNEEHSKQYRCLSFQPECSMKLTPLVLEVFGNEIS
Peroxisome proliferator-activated receptor delta (Homo sapiens), sequence (Q03181 whole entry, looked up): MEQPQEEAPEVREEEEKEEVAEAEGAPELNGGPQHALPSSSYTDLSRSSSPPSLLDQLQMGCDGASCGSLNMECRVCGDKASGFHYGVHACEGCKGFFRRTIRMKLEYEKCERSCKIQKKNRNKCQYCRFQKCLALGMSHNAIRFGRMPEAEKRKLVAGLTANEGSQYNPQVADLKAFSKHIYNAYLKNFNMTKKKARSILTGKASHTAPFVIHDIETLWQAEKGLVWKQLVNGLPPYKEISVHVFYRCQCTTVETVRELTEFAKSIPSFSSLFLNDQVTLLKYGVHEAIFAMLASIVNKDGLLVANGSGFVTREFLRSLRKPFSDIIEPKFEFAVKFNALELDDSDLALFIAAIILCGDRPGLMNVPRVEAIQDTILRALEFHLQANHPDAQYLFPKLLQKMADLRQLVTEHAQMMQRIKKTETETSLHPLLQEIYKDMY
Tumor necrosis factor (Homo sapiens), sequence (P01375 whole entry, looked up): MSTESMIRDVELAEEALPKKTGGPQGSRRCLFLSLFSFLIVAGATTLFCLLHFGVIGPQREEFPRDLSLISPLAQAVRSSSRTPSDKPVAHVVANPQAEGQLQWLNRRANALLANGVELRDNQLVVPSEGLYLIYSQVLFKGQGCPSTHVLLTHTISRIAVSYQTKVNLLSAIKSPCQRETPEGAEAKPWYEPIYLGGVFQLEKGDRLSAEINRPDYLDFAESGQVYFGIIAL

Turning to `Nc1cccc(Cl)c1`, in [1], the Potency is above 92 µM. For the same compound, the Potency entry in assay [2], in [3], in [5], in assay [10], in [11] and in assay [12] was “inactive” each time. In [13], the Potency result was “inactive”. The call in assay [4], in [6], in assay [7], in assay [8], in assay [9] and in assay [14] was inactive. Also, the outcome in assay [15], in [17] and in assay [18] was inactive. In [16], the activation was -1.95%.
Regarding `C[N+](=O)[O-]`, in assay [1], the Potency was above 92 µM. The compound was called inactive in [4], in assay [6], in assay [8], in assay [9], in assay [14] and in assay [15]. Further, the result in assay [17] was inactive. Besides, the Potency result in assay [10], in assay [11], in assay [19], in assay [20] and in assay [12] was “inactive” throughout. For the same compound, the activation in assay [16] is -0.263%.
In the case of `c1ccc(NNc2ccccc2)cc1`, in [1], the Potency is above 92 µM. Moreover, the Potency result in assay [2], in assay [3], in assay [5], in assay [11], in assay [19] and in [20] was “inactive” each time. Besides, the Potency result in assay [12] and in assay [13] was “inactive” throughout. Moreover, the result in [4], in assay [6], in assay [7], in [8], in [9] and in [14] was inactive. For the same compound, the outcome in [15], in assay [17] and in assay [18] was inactive. Moreover, the activation in assay [16] is -0.259% and 0.698%.
For the compound `c1ccc(Nc2ccc(Nc3ccccc3)cc2)cc1`, the Potency entry in [3], in assay [5], in [10], in [11], in [19] and in [20] was “inactive” in each case. In [12], the Potency result was “inactive”. Besides, the result in assay [6], in assay [7], in assay [9], in assay [14] and in assay [15] was inactive.
Turning to `C=C(C)CCl`, in assay [1], the Potency is above 92 µM. Moreover, the Potency entry in assay [3], in assay [5], in assay [10], in assay [11], in assay [19] and in [20] was “inactive” throughout. Besides, the Potency entry in assay [12] and in assay [13] was “inactive” each time. Moreover, the call in assay [6], in [7], in [8], in [9], in [14] and in assay [15] was inactive. Moreover, the outcome in [17] and in [18] was inactive. The activation in [16] was -3.39%.
Turning to `ClCCOCCCl`, the Potency in [1] was above 92 µM. Further, the Potency result in assay [2], in assay [3], in assay [5], in assay [19], in assay [20] and in assay [12] was “inactive” each time. Besides, the Potency result in [13] was “inactive”. Also, the compound was classed as inactive in [4], in [6], in assay [7], in assay [8], in assay [9] and in [14]. The outcome in assay [17] and in assay [18] was inactive. The activation in assay [16] is -1.88%.
As to `O=S(=O)(Cl)c1ccccc1`, the Potency in [1] is above 92 µM. Besides, the activity change, negative = cytotoxicity in assay [2] is -155% (active). Besides, the Potency result in [3], in assay [10], in assay [11], in assay [19], in assay [20] and in [13] was “inactive” each time. Further, the result in assay [4], in assay [6], in [8], in [14], in assay [15] and in assay [17] was inactive. The call in assay [18] was inactive.
For the compound `N#CC(Cl)(Cl)Cl`, in [1], the Potency was above 92 µM. The Potency entry in assay [2], in assay [3], in assay [5], in assay [10], in [11] and in [19] was “inactive” throughout. Moreover, the Potency result in assay [20], in [12] and in [13] was “inactive” each time. Also, the result in assay [4], in assay [6], in assay [7], in [8], in assay [9] and in assay [14] was inactive. Also, the compound was classed as inactive in [18].
For `C=CCOCC1CO1` (stereo not drawn), the Potency in assay [1] is above 92 µM. Moreover, the Potency entry in [2], in [3], in assay [5], in [10], in [11] and in [19] was “inactive” throughout. For the same compound, the Potency entry in assay [20], in assay [12] and in assay [13] was “inactive” in each case. In addition, the outcome in assay [6], in [7], in [8], in assay [9], in [15] and in assay [17] was inactive. For the same compound, the result in assay [18] was inactive. Also, in assay [16], the activation was -3.48%.
